Data from PubChem BioAssay (NCATS).
Results filed as inconclusive are left out. The source made the active and inactive calls. Unless noted, the call rests on the fitted dose curve; in most records, active means well fitted curve in the direction sought with a large enough effect; inconclusive means small, poorly fitted or top-dose-only effect, or another doubt; inactive means no such curve, though single readings can be large; an effect the other way counts as inactive or inconclusive.

What was measured:
[1] = Validation of Assay for Modulators of Lamin A Splicing (AID 1459; active means well fitted curve in the direction sought with a large enough effect in the signal ratio; the % refers to the signal ratio;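 further: cells exposed to compound for two days before reading; 0% is about no effect; ratio rise marks activators and ratio drop marks inhibitors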)
How it was run: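 S3 HeLa stably expressing lamin A-EGFP splicing minigene and DsRed2, 600 cells/well in Opti-MEM with 2% FBS, treated 48 h at 37C; laser-scanning cytometry gives GFP/RFP total intensity ratio; ancitabine positive control, 0.5% DMSO vehicle.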

[2] = qHTS Assay for Lipid Storage Modulators (AID 1519; calls by dose curve; on activity change, negative = inhibition: on the % scale 0 is the no-effect control and ±100 the full control effect); settings: Drosophila S3 cells, BODIPY lipid droplet/cell ratio, laser cytometry, cells loaded with oleic acid
How it was run: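 Cells seeded at 5,000 per well were treated with compounds over a concentration series and loaded with oleic acid (400 uM, as added). Lipid droplet fluorescence (488 nm excitation, 500-530 nm channel) was read by laser-scanning cytometry and normalized to 20 uM Triacsin C.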

[3] = Counterscreen for APE1 Inhibitors: Fluorescent Dye Displacement Validation Assay (AID 1707);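 further: plate controls were ThO with dsDNA and no compound for no effect and ThO without dsDNA for full effect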
How it was run: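 Compounds are scored by their ability to displace Thiazole Orange (250 nM) from a 50 nM TAMRA-tagged duplex bearing a tetrahydrofuran abasic site. Buffer is 50 mM Tris-HCl pH7.5, 50mM NaCl, 2 mM MgCl2, 0.01% Tween-20.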

[4] = biological target: Endonuclease 4 (Escherichia coli (strain K12)) (UniProt P0A6C1); assay: Counterscreen for APE1 Inhibitors: qHTS Validation Assay for Inhibitors of Endonuclease IV (AID 1708); further: on the % scale 0 is the no-effect control and ±100 the full control effect
How it was run: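 qHTS concentration-response format; LOPAC1280 tested under APE1-screen conditions. 2 nM enzyme, 15 min compound preincubation at RT, then 50 nM TAMRA/BHQ-2 abasic substrate; kinetic fluorescence read, three reads at 60 s intervals.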

[5] = qHTS for differential inhibitors of proliferation of Plasmodium falciparum line GB4 (AID 1816); settings: Potency: Plasmodium falciparum GB4 proliferation inhibition;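 further: parasite growth measured after 72 h incubation; 0% = vehicle DMSO and -100% = reference inhibitor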
[6] = qHTS for differential inhibitors of proliferation of Plasmodium falciparum line 3D7 (AID 1876);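 further: parasite growth measured after three days of culture; 0% = vehicle wells and -100% = reference inhibitor wells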
[7] = qHTS for differential inhibitors of proliferation of Plasmodium falciparum line D10 (AID 1877);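 further: parasites grown with compound for 72 h before DNA staining; plate controls were vehicle wells for no effect and reference inhibitor wells for full effect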
[8] = qHTS for differential inhibitors of proliferation of Plasmodium falciparum line Dd2 (AID 1882); settings: Potency: Plasmodium falciparum Dd2 proliferation inhibition;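 further: plate controls were DMSO vehicle for no effect and 0.29 µM artemisinin for full effect; nearly all actives have a fitted effect of over 65% in size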
How it was run: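 Dd2-infected erythrocytes (0.3% parasitemia, 2.5% hematocrit final) incubated with compound 72 h at 37 C, 5% CO2; lysed with saponin/Triton buffer containing SYBR Green I, incubated overnight in the dark, then read by fluorescence (485/535 nm). Normalized to 0.29 uM artemisinin and DMSO.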

[9] = qHTS for differential inhibitors of proliferation of Plasmodium falciparum line HB3 (AID 1886); settings: Potency: Plasmodium falciparum HB3 proliferation inhibition;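 further: parasites grown with compound for 72 h before SYBR Green readout; plate controls were vehicle for no effect and reference inhibitor for full effect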
[10] = qHTS Assay for Modulators of Human Peripheral Myelin Protein 22 (PMP22) Expression/Activity (AID 1967; active means well fitted curve in the direction sought with a large enough effect in the signal ratio; the % refers to the signal ratio;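 further: 0% = untreated cells and 100% end not stated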)
How it was run: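 Mouse MSC80 Schwann cells carrying Pmp22 promoter–green click beetle luciferase plus EF-alpha–red luciferase control, dosed 24 h at 37 °C. Dual-filter luminescence, overlap-corrected; %Activity from green/red ratio normalised to untreated cells, concentration-response curves fitted.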

[11] = biological target: Ferritin light chain (Equus caballus) (UniProt P02791); assay: qHTS Validation Assay for Identification of Novel General Anesthetics (AID 2323); further: on the % scale 0 is the no-effect control and ±100 the full control effect
How it was run: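 Horse-spleen apoferritin (10 uM) in PBS with 50% saturated 1-aminoanthracene; compounds pin-transferred, 10 min at room temperature. Fluorescence read at 380/535 nm, normalized to free 1-AMA and 1-AMA/apoferritin values; four-parameter Hill fit.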

[12] = biological target: ATP-dependent DNA helicase Q1 (Homo sapiens) (UniProt P46063); assay: qHTS Validation Assay for Inhibitors of RecQ-Like Dna Helicase 1 (RECQ1) (AID 2353);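 further: plate controls were DMSO vehicle for no effect and enzyme-free control for full effect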
How it was run: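 50 nM RECQ1T1 preincubated 15 min with compound in Tris pH 8.0 buffer with MgCl2, DTT, Tween-20 and 2.5 ug/ml poly(dI-dC); started with 200 nM TAMRA/BHQ-2 forked duplex and 2 mM ATP. Unwinding read as fluorescence (525/598 nm), two reads 2 h apart.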

[13] = biological target: RecQ-like DNA helicase BLM (Homo sapiens) (UniProt P54132); assay: qHTS Validation Assay for Inhibitors of Bloom's syndrome helicase (BLM) (AID 2364);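 further: plate controls were DMSO vehicle for no effect and enzyme-free control for full effect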
RecQ-like DNA helicase BLM (Homo sapiens), sequence (P54132 whole entry, looked up): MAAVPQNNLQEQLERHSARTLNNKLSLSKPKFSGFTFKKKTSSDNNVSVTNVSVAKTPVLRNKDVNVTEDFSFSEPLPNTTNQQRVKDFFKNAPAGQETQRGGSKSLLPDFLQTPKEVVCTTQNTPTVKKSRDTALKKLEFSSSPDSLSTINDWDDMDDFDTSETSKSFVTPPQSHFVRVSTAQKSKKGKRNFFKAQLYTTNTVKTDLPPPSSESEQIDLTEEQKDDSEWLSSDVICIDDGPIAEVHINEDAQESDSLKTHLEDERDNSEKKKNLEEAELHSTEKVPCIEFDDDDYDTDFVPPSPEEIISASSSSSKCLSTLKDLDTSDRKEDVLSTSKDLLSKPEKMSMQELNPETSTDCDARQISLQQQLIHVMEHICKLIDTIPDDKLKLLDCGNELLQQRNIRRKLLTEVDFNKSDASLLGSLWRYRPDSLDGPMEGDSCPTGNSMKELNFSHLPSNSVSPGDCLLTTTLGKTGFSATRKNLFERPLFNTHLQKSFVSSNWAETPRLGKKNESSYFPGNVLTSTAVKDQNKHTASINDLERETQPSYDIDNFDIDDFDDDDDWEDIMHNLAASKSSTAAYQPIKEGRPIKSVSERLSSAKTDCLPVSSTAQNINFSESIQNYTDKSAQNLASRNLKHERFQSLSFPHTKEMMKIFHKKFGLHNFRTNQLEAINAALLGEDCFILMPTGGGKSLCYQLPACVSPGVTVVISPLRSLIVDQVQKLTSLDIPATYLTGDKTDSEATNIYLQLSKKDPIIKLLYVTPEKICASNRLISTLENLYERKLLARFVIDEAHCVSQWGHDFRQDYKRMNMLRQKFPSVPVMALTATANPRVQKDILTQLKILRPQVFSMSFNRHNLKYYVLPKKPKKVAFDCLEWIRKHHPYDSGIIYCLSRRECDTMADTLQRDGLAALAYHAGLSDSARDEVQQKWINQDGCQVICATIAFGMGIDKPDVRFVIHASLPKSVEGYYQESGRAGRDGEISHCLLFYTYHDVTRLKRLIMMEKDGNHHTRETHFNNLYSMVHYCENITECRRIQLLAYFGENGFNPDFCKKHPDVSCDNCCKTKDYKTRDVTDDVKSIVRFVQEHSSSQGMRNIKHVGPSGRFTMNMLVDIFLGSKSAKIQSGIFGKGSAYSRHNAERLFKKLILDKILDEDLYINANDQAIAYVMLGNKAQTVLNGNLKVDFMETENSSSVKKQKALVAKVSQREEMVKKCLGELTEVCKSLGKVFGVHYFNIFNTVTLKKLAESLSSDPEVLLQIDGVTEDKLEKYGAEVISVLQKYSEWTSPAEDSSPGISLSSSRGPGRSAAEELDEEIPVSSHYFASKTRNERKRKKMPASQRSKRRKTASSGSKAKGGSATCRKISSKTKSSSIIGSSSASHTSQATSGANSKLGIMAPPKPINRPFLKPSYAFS
How it was run: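 Forked 20-bp duplex substrate (200 nM, TAMRA/BHQ-2) plus 2 mM ATP added after 15 min compound preincubation with 50 nM enzyme, pH 8.0, poly(dI-dC) 2.5 ug/ml. Strand separation followed by fluorescence (525/598 nm) over 2 h, normalized to enzyme-free and DMSO controls.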

[14] = Cytometric Cell-Based qHTS for Inhibitors of the mTORC1 Signaling Pathway in MEF (Tsc2-/-, p53-/-) Cells (AID 2660);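 further: Tsc2 and p53 null MEFs carrying empty vector with compound for 24 h; percent of cells above a phospho-rpS6 to PI ratio cutoff in each well; plate controls were DMSO for no effect and rapamycin for full effect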
How it was run: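 Immunofluorescence qHTS of rpS6 Ser235/236 phosphorylation: MEFs (Tsc2-/-, p53-/-) treated 24 h, 37 C, in DMEM + 10% FBS. Alexa-488 signal normalized to PI count, referenced to rapamycin (7.5 nM) and DMSO; PI cell number recorded for viability.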

[15] = High Content Imaging Cell-Based qHTS for Inhibitors of the mTORC1 Signaling Pathway in MEF (Tsc2-/-, p53-/-) Cells (AID 2666); settings: at 38.3 µM (top of the series);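 further: percent of cells scored positive for phospho-rpS6 Ser235/236 immunostaining by imaging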
How it was run: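 Cells were plated, dosed with compound after 24 hrs, and incubated another 24 hrs at 37 degree Celsius. Fixed cells were immunostained for phospho-rpS6 Ser235/236 and counterstained, and the normalized signal was scored as % active cells against rapamycin and DMSO controls.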

[16] = High Content Imaging Cell-Based qHTS for Inhibitors of the mTORC1 Signaling Pathway in MEF Cells (AID 2667);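 further: Tsc2-/- p53-/- MEFs stably re-expressing wild-type Tsc2 exposed 24 h; plate controls were DMSO wells for no effect and rapamycin control wells for full effect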
How it was run: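 Immunofluorescence for rpS6 phosphorylation in MEFs of Tsc2-/-, p53-/- background rescued with WT Tsc2. Compound exposure lasted 24 hrs. Inhibition was scored against rapamycin-treated control wells.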

[17] = Cytometry Cell-Based qHTS for Inhibitors of the mTORC1 Signaling Pathway in MEF cells (AID 2668);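 further: Tsc2-/- p53-/- mouse embryonic fibroblasts stably re-expressing wild-type Tsc2; percent cells positive for phospho-rpS6 Ser235/236 relative to propidium iodide stain; plate controls were DMSO wells for no effect and 7.5 nM rapamycin control wells for full effect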
How it was run: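 MEFs (Tsc2-/-, p53-/- stably expressing WT Tsc2) treated 24 h at 37 degree Celsius, fixed, stained with Alexa-488 anti-phospho-rpS6 Ser235/236 and propidium iodide; Acumen laser scanning. Reported as % positive cells, phospho-S6 normalized to PI.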

[18] = Validation screen for small molecules that induce DNA re-replication in MCF 10A normal breast cells (AID 463097); further: 0% is about no effect; nearly all actives have a fitted effect of over 60% in size
How it was run: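 MCF 10A cells exposed to compound 48 hr at 37 C, 5% CO2, then Hoechst-stained 40 min. Laser-scanning imaging of nuclear DNA content (405 nm ex, 500-530 nm em); re-replication scored as rise in nuclei with elevated fluorescence intensity.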

[19] = biological target: Ubiquitin carboxyl-terminal hydrolase 2 (Homo sapiens) (UniProt O75604); assay: qHTS Validation Assay for Inhibitors of Ubiquitin-specific Protease USP2a Using CHOP2 as the Reporter (AID 463106);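 further: plate controls were DMSO for no effect and full inhibition by NEM for full effect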
How it was run: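 10nM USP2 core + cpd, 30min RT; add 25nM Ub-CHOP2/25nM substrate; 60min RT; FI 485/531nm. Buffer Tris pH 8.0, CaCl2, BME, CHAPS. Norm. to NEM = 100% inhibition; time-zero read flags fluorescent artifacts.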

[20] = biological target: Tumor susceptibility gene 101 protein (Homo sapiens) (UniProt Q99816); assay: qHTS Validation Assay for Iinhibitors of HIV-1 Budding by Blocking the Interaction of PTAP/TSG101 (AID 485342; calls by dose curve; further: 0% is about no effect)
How it was run: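 Tsg101 binding domain (10 uM) with FITC-labeled PTAP peptide (50 nM) in HEPES pH 7.5 buffer, 20 min at r.t. with compounds. Binding measured by fluorescence polarization.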

[21] = qHTS Validation Assay to Find Inhibitors of Chronic Active B-Cell Receptor Signaling (AID 485345; active means well fitted curve in the direction sought with a large enough effect in the main read-out, with a control signal flat, not every such curve was filed as active;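 further: 0% = untreated basal cells and 100% = 10 µM MG-132 proteasome inhibitor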)
How it was run: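 Read-out: ratio of filter-corrected green (IkappaBalpha fusion) to red (native) luciferase signal in doxycycline-induced TMD8 cells after 4 h at 37C. Titration spanned 46 uM–3 nM; Data were normalised to basal cells and 10 uM MG-132 wells.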

[22] = biological target: Beta-2 adrenergic receptor (Homo sapiens) (UniProt P07550); assay: qHTS validation assay of beta-arrestin-biased ligands of beta2-adrenergic receptor (AID 485366); further: 0% is about no effect
How it was run: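 Arrestin-recruitment (Tango) reporter: ligand-bound beta2-AR recruits beta-arrestin, releasing tTA, which upregulates luciferase. Titrations of up to 46 microM incubated 18 hr at 37 degrees C before luminescent readout.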

[23] = biological target: Thioredoxin reductase 1, cytoplasmic (Rattus norvegicus) (UniProt O89049); assay: qHTS Assay for Substrates of Mammalian Selenoprotein Thioredoxin Reductase 1 (TrxR1) (AID 488772);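 further: NADPH fluorescence in the first read after selenite addition and not the 8 min delta; 0% is about no effect; a drop in NADPH fluorescence below the no-compound background marks a TrxR1 substrate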
Thioredoxin reductase 1, cytoplasmic (Rattus norvegicus), sequence (O89049 whole entry, looked up): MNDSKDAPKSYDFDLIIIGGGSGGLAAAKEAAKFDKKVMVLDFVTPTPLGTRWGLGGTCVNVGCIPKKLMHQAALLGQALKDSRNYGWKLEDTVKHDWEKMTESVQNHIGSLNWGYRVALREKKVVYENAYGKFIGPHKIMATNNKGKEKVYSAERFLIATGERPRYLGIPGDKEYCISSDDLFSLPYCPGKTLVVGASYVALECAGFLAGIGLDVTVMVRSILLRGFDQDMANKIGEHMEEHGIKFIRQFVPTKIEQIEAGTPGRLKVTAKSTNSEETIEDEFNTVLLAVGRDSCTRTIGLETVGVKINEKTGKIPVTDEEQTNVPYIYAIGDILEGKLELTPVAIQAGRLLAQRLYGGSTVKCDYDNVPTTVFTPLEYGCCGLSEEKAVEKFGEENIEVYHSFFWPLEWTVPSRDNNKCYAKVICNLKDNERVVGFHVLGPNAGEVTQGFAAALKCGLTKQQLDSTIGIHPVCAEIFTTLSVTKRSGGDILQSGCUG
How it was run: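 Quantitative HTS in Tris-HCl buffer at pH 7.5 with EDTA and Tween-20, using rat TrxR1, 400 uM NADPH and 400 uM selenite (final). A fall in initial NADPH fluorescence relative to background marked substrate behaviour.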

[24] = biological target: Thioredoxin reductase 1, cytoplasmic (Rattus norvegicus) (UniProt O89049); assay: qHTS Assay for Inhibitors of Mammalian Selenoprotein Thioredoxin Reductase 1 (TrxR1) (AID 488773); settings: Potency: inhibition;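 further: drop in NADPH fluorescence over an 8 min run after selenite addition; on the % scale 0 is the no-effect control and ±100 the full control effect; nearly all actives have a fitted effect of over 40% in size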
How it was run: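 Steps: enzyme (90 nM) plus NADPH (400 uM final), 5 min at ~22 deg C; compound added, 15 min; selenite (400 uM final) added; fluorescence followed for 8 min. Concentration-response curves derived from the normalized delta values.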

[25] = biological target: Flap endonuclease 1 (Homo sapiens) (UniProt P39748); assay: qHTS Validation Assay for the Inhibitors of Human Flap endonuclease 1 (FEN1) (AID 488816); further: on the % scale 0 is the no-effect control and ±100 the full control effect
Flap endonuclease 1 (Homo sapiens), sequence (P39748 whole entry, looked up): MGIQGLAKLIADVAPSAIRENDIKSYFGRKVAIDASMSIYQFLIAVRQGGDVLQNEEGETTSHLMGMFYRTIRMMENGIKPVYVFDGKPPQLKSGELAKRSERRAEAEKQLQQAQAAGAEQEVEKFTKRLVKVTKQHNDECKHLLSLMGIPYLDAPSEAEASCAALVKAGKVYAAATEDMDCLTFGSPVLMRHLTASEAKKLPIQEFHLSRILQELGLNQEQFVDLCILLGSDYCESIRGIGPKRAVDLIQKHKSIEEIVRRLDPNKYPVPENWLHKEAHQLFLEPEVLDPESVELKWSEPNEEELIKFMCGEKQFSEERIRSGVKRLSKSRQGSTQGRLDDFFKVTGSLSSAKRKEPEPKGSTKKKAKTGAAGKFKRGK
How it was run: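 Readings taken at 0 and 15 min after starting the reaction with 50 nM (final) substrate supplied the signal. Compounds had first sat with 10 nM FEN1 reagent for 15 min at room temperature. Values come from Hill-equation concentration-response fits.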

[26] = biological target: M-phase phosphoprotein 8 (Homo sapiens) (UniProt Q99549); assay: qHTS Validation Assay for Inhibitors for MPP8 Chromodomain Interactions with Methylated Histone Tails (AID 488949); further: top concentration of the series differs between compounds; on the % scale 0 is the no-effect control and ±100 the full control effect; nearly all actives have a fitted effect of over 55% in size
M-phase phosphoprotein 8 (Homo sapiens), sequence (Q99549 whole entry, looked up): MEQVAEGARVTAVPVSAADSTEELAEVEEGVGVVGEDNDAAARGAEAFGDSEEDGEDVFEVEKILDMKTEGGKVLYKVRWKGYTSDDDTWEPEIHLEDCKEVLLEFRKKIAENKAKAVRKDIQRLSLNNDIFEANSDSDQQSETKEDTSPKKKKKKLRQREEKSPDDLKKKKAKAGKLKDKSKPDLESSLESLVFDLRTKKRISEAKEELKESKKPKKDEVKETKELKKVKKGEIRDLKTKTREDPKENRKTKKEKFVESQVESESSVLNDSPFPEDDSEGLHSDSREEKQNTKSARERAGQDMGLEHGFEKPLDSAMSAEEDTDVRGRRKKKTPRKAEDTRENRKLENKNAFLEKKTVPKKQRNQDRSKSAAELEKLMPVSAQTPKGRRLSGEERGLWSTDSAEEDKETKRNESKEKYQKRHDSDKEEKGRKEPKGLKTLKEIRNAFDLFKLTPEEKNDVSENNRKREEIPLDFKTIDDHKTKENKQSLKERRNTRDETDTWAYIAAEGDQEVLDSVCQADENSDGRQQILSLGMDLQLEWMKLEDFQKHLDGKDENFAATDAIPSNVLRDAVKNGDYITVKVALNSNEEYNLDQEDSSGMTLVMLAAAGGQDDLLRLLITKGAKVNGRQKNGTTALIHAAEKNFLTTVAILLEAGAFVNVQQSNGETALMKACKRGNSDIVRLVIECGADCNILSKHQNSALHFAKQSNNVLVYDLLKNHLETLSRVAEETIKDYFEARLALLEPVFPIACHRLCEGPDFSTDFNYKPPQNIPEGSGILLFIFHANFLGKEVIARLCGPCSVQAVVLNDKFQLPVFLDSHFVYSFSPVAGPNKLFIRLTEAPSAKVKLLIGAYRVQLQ
How it was run: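 MPP8 (50 nM) was pre-bound to 50 nM biotinylated H3(1-18)K9me3 peptide in PBS pH 7.4 with 0.01% Tween-20. Compounds were then added for 30 min at room temperature, and complex disruption was read by AlphaScreen with streptavidin donor and nickel-chelate acceptor beads.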

[27] = biological target: Methanococcus maripaludis chaperonin (MmCpn) (UniProt Q6LX38); assay: High-Throughput Screening for Modulators of Cytosolic Chaperonin Activity: MmCpn Primary Screen (AID 488978);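 further: 50 nM MmCpn enzyme hydrolysing 30 µM ATP at 37 °C; 0% is about no effect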
Methanococcus maripaludis chaperonin (MmCpn), sequence (Q6LX38 1-543): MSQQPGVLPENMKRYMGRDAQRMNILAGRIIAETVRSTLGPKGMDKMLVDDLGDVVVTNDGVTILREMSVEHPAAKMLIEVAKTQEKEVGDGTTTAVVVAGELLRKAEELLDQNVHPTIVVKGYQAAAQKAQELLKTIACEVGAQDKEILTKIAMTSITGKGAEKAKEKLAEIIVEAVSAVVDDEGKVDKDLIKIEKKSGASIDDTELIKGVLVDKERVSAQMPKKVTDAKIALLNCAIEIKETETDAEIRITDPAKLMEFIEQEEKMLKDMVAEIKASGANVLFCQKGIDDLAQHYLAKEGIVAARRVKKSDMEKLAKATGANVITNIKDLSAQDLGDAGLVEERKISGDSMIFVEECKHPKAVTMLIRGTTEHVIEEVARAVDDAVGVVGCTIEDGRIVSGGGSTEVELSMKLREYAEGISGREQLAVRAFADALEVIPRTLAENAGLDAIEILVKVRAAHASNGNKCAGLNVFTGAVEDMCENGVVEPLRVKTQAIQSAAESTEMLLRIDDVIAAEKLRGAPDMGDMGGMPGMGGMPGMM
How it was run: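 MmCpn at 50 nM final was preincubated 5 min at RT with compound. ATP was then added at 30 uM final for 10 min at 37 C. ADP formed was detected by Transcreener HTRF (665/590 nm).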

[28] = biological target: Transient receptor potential cation channel subfamily V member 1 (Homo sapiens) (UniProt Q8NER1); assay: HTS Assay for Compounds that Act as Enhancers of the Vanilloid Receptor 1 (AID 488979); further: 0% is about no effect
How it was run: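 Calcium influx kinetics via Fluo-8 (480/520 nm) in TRPV1-expressing cells, 2000/well cultured overnight at 35.5C. Compound-alone read 3 min (agonist phase), followed by EC20 capsaicin challenge for 2 min (enhancer phase).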

[29] = biological target: Thyrotropin receptor (Homo sapiens) (UniProt P16473); assay: qHTS Assay for Antagonists of the Thyroid Stimulating Hormone Receptor (AID 488980); further: 0% is about no effect
Thyrotropin receptor (Homo sapiens), sequence (P16473 whole entry, looked up): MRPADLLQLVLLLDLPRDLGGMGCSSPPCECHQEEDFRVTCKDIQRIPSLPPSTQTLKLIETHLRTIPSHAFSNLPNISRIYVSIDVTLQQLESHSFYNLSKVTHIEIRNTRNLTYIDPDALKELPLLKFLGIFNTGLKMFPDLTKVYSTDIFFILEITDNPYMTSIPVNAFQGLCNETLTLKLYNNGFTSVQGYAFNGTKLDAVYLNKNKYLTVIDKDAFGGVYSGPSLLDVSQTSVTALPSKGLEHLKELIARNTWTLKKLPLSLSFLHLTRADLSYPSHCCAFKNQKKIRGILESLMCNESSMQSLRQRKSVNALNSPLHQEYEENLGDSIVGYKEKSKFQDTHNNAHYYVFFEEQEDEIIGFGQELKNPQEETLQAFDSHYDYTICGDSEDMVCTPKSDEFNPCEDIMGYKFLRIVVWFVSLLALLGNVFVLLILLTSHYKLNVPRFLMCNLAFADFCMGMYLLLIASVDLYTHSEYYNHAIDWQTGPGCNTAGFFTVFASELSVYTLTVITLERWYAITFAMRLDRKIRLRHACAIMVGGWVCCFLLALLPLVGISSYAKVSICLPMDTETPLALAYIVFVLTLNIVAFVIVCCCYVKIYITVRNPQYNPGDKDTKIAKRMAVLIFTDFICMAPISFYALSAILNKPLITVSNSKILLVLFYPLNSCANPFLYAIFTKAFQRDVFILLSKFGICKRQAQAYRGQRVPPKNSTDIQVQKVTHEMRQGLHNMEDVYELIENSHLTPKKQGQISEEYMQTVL
How it was run: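 TSHR-transfected HEK293 cells (2000/well) in HEPES-buffered HBSS with 70 uM RO 20-1724 were stimulated with 4 nM TSH (EC80, final) in the presence of compound. cAMP was measured by HTRF competition after lysis and 30 min at RT.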

[30] = biological target: D(1A) dopamine receptor (Homo sapiens) (UniProt P21728); assay: HTS Assay for Allosteric Agonists of the Human D1 Dopamine Receptor: Primary Screen for Agonists (AID 488981); further: 0% is about no effect
D(1A) dopamine receptor (Homo sapiens), sequence (P21728 whole entry, looked up): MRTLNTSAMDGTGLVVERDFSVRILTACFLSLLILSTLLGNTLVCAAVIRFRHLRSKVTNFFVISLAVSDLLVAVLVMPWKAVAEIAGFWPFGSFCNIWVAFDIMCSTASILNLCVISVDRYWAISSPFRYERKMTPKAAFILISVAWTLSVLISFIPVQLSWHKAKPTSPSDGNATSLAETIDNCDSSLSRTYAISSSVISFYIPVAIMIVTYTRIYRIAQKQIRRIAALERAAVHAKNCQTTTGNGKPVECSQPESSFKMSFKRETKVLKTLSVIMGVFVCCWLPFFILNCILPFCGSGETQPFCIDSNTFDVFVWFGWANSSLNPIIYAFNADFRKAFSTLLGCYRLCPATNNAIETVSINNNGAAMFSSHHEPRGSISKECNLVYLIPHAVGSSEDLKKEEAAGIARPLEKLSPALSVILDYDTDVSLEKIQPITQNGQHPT
How it was run: (§1)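 Calcium flux in an inducible, force-coupled HEK293 Trex D1 line (overnight at 30 C): agonist mode is the 180 s kinetic read after compound; potentiator mode is the following 180 s read after dopamine at EC20.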

[31] = biological target: D(1A) dopamine receptor (Homo sapiens) (UniProt P21728); assay: HTS Assay for Allosteric Agonists of the Human D1 Dopamine Receptor: Primary Screen for Potentiators (AID 488982); further: 0% is about no effect
How it was run: as §1

[32] = biological target: D(1A) dopamine receptor (Homo sapiens) (UniProt P21728); assay: HTS Assay for Allosteric Agonists of the Human D1 Dopamine Receptor: Primary Screen for Antagonists (AID 488983);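 further: calcium flux response to an EC80 dopamine challenge measured with no-wash dye; on the % scale 0 is the no-effect control and ±100 the full control effect; nearly all actives have a fitted effect of over 65% in size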
How it was run: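 Cells are induced with tetracycline and incubated overnight at 30 C, then loaded with calcium dye for 30 to 90 minutes at room temperature. Compound addition is followed by a 180 s read, then an EC80 dopamine addition and another 180 s read.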

[33] = Validation screen for small molecules that induce genotoxicity in human embryonic kidney (HEK293T) cells expressing luciferase-tagged ELG1 (AID 493106); further: potency means the concentration at half of the fitted maximal effect
How it was run: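 Luminescence from an ELG1-luciferase fusion serves as the read-out, rising when genetic stress elevates ELG1 protein. HEK293T reporter cells (2,000 per well) received 23 nL compound, incubated 16 hr at 37 °C, then ONE-Glo for 30 min at room temperature.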

[34] = biological target: Thyrotropin-releasing hormone receptor (Homo sapiens) (UniProt P34981); assay: qHTS for Small Molecule Agonists and Allosteric Enhancers of Human TRH Receptor: Validation Screen for Agonists (AID 493127;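 active means calcium activation more than 3 SD above the typical response in the agonist read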;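 further: intracellular calcium rise by fluo-8 fluorescence before TRH EC20 addition; 0% is about no effect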); settings: TRH receptor agonist cell assay; at 2 µM; stronger effect = higher value
How it was run: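 Cells 2000/well, 10% FCS, 18 h 33.5C/5% CO2 → fluo-8 Ca dye, RT 30 min–1.5 h → FDSS baseline 10 × 1 s → compound added → 230 cycles (1 s/cycle) agonist mode. TRH controls.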

[35] = Nrf2 qHTS screen for inhibitors: Validation (AID 493153; active means well fitted inhibition curve with a large enough effect in the main read-out, with a control signal flat, not every such curve was filed as active;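 further: A549 cells with ARE-driven firefly luciferase reporter reporting Nrf2 activity; % of control where 0% means no effect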); settings: viability change: measured here: cytotoxicity max response
How it was run: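 Luminescence from an ARE-firefly luciferase reporter in A549 cells gives Nrf2 inhibition; an earlier CellTiter-Fluor fluorescent read flags cytotoxicity. Cells in 5% FBS OPTI-MEM received compound dilution series for 18-24 h at 37°C.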

Cc1cccc(/C=C/c2ccccc2)n1
54.4%: max response ([2]; measured here: cell count channel max response)
active: Potency [33] 4.11 µM
55.9%: max response ([2]; measured here: lipid channel max response)
inactive: outcome [1] | activity change, negative = inhibition ([2]; at 57.5 µM (top of the series)) 1.78% | Potency [3] | Potency [4] | Potency [5] | Potency [6] | Potency [7] | Potency [8] | Potency [9] | outcome [10] | outcome [11] | Potency [12] | Potency [13] | outcome [14] | outcome [15] | Potency [16] | Potency [17] | Potency [18] | Potency [19] | outcome [20] | outcome [21] | outcome [22] | outcome [23] | Potency [24] | Potency [25] | Potency [26] | outcome [27] | outcome [28] | outcome [29] | outcome [30] | outcome [31] | outcome [32] | activation [34] -7% | outcome [35]
